Assay results as given in publication PMC11006913.

Key:
Test in all cases: PBM; 200 nM protein, PBS
Settings in all cases: dsDNA, one strand shown
VENTX = molecular target: T1, VENTX (Homo sapiens, UniProt O95231 78-163, R121Q)
T1 sequence: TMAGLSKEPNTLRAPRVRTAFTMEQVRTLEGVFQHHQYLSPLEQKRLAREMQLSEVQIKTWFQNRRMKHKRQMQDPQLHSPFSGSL

HOXA7 [1] = molecular target: HOXA7 (Homo sapiens, UniProt P31268 116-202)
ALX4 [2] = molecular target: ALX4 (Homo sapiens, UniProt Q9H161 200-286)
PRRX1 [3] = molecular target: PRRX1 (Homo sapiens, UniProt P54821 80-166, F113S)
Chain of PRRX1 (Homo sapiens, UniProt P54821 80-166, F113S) (P54821 80-166 F113S): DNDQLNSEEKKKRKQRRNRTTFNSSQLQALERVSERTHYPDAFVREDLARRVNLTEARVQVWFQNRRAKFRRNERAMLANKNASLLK

HOXB6 [4] = molecular target: HOXB6 (Homo sapiens, UniProt P17509 132-218, K202E)
Chain of HOXB6 (Homo sapiens, UniProt P17509 132-218, K202E) (P17509 132-218 K202E): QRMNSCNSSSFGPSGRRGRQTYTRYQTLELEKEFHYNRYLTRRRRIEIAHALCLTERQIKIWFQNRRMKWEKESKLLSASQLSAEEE

ALX4 [5] = molecular target: ALX4 (Homo sapiens, UniProt Q9H161 200-286, Q225E)
Chain of ALX4 (Homo sapiens, UniProt Q9H161 200-286, Q225E) (Q9H161 200-286 Q225E): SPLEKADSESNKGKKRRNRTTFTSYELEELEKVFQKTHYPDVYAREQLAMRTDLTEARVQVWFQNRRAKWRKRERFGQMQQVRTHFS

HOXA2 = HOXA2 (Homo sapiens, UniProt O43364 129-215, R185T)
Chain of HOXA2 (O43364 129-215 R185T): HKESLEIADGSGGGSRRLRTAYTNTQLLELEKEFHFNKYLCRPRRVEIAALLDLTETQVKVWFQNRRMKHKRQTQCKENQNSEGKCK

ALX1 [6] = molecular target: ALX1 (Homo sapiens, UniProt Q15699 118-204, L144V)
Chain of ALX1 (Homo sapiens, UniProt Q15699 118-204, L144V) (Q15699 118-204 L144V): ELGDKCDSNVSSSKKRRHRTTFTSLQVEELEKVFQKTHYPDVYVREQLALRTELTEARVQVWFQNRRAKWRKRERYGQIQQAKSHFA

ALX1 [7] = molecular target: ALX1 (Homo sapiens, UniProt Q15699 118-204, L144R)
Chain of ALX1 (Homo sapiens, UniProt Q15699 118-204, L144R) (Q15699 118-204 L144R): as the sequence (Q15699 118-204 L144V) above, with V27R counted along it

MSX2 = MSX2 (Homo sapiens, UniProt P35548 130-214)
Chain of MSX2 (P35548 130-214): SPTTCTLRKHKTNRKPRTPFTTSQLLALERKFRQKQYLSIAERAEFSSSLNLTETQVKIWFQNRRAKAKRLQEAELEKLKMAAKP

VAX1 [8] = molecular target: VAX1 (Homo sapiens, UniProt Q5SQQ9 86-172, T142I)
Chain of VAX1 (Homo sapiens, UniProt Q5SQQ9 86-172, T142I) (Q5SQQ9 86-172 T142I): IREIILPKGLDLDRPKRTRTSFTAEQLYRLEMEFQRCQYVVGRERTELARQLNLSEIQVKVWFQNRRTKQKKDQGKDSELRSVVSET

HOXA7 [9] = molecular target: HOXA7 (Homo sapiens, UniProt P31268 116-202, W177C)
Chain of HOXA7 (Homo sapiens, UniProt P31268 116-202, W177C) (P31268 116-202 W177C): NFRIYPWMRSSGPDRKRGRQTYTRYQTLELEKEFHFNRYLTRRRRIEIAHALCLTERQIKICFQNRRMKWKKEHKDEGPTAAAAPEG

ALX1 [10] = molecular target: ALX1 (Homo sapiens, UniProt Q15699 118-204)
Chain of ALX1 (Homo sapiens, UniProt Q15699 118-204) (Q15699 118-204): as the sequence (Q15699 118-204 L144V) above, with V27L counted along it

PRRX1 [11] = molecular target: PRRX1 (Homo sapiens, UniProt P54821 80-166)
Chain of PRRX1 (Homo sapiens, UniProt P54821 80-166) (P54821 80-166): as the sequence (P54821 80-166 F113S) above, with S34F counted along it

VAX1 [12] = molecular target: VAX1 (Homo sapiens, UniProt Q5SQQ9 86-172, K157R)
Chain of VAX1 (Homo sapiens, UniProt Q5SQQ9 86-172, K157R) (Q5SQQ9 86-172 K157R): as the sequence (Q5SQQ9 86-172 T142I) above, with I57T, K72R counted along it

HOXB6 [13] = molecular target: HOXB6 (Homo sapiens, UniProt P17509 132-218)
Chain of HOXB6 (Homo sapiens, UniProt P17509 132-218) (P17509 132-218): as the sequence (P17509 132-218 K202E) above, with E71K counted along it

HOXA4 [14] = molecular target: HOXA4 (Homo sapiens, UniProt Q00056 201-287, W262R)
Chain of HOXA4 (Homo sapiens, UniProt Q00056 201-287, W262R) (Q00056 201-287 W262R): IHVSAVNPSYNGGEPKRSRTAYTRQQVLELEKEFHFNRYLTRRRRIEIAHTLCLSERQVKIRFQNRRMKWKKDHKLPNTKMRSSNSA

HOXA4 [15] = molecular target: HOXA4 (Homo sapiens, UniProt Q00056 201-287)
Chain of HOXA4 (Homo sapiens, UniProt Q00056 201-287) (Q00056 201-287): as the sequence (Q00056 201-287 W262R) above, with R62W counted along it

HOXA4 [16] = molecular target: HOXA4 (Homo sapiens, UniProt Q00056 201-287, W262F)
Chain of HOXA4 (Homo sapiens, UniProt Q00056 201-287, W262F) (Q00056 201-287 W262F): as the sequence (Q00056 201-287 W262R) above, with R62F counted along it

Chain of ALX4 (Homo sapiens, UniProt Q9H161 200-286) (Q9H161 200-286): as the sequence (Q9H161 200-286 Q225E) above, with E26Q counted along it
Chain of HOXA7 (Homo sapiens, UniProt P31268 116-202) (P31268 116-202): as the sequence (P31268 116-202 W177C) above, with C62W counted along it

| Sequence | binding signal (VENTX) | binding signal (HOXA7 [1]) | binding signal (ALX4 [2]) | binding signal (PRRX1 [3]) | binding signal (HOXB6 [4]) | binding signal (ALX4 [5]) | binding signal (HOXA2) | binding signal (ALX1 [6]) | binding signal (ALX1 [7]) | binding signal (MSX2) | binding signal (VAX1 [8]) | binding signal (HOXA7 [9]) | binding signal (ALX1 [10]) | binding signal (PRRX1 [11]) | binding signal (VAX1 [12]) | binding signal (HOXB6 [13]) | binding signal (HOXA4 [14]) | binding signal (HOXA4 [15]) | binding signal (HOXA4 [16]) |
| --- | --- | --- | --- | --- | --- | --- | --- | --- | --- | --- | --- | --- | --- | --- | --- | --- | --- | --- | --- |
| ACCAATTA | 12.2 upbm affinity estimate (log intensity, higher = more binding, comparable within an allelic series) | 11.2 upbm affinity estimate (log intensity, higher = more binding, comparable within an allelic series) | 14.2 upbm affinity estimate (log intensity, higher = more binding, comparable within an allelic series) | 11.5 upbm affinity estimate (log intensity, higher = more binding, comparable within an allelic series) | 9.84 upbm affinity estimate (log intensity, higher = more binding, comparable within an allelic series) | 13.8 upbm affinity estimate (log intensity, higher = more binding, comparable within an allelic series) | 12.8 upbm affinity estimate (log intensity, higher = more binding, comparable within an allelic series) | 12.1 upbm affinity estimate (log intensity, higher = more binding, comparable within an allelic series) | 11.7 upbm affinity estimate (log intensity, higher = more binding, comparable within an allelic series) | 14.2 upbm affinity estimate (log intensity, higher = more binding, comparable within an allelic series) | 12.4 upbm affinity estimate (log intensity, higher = more binding, comparable within an allelic series) | 8.84 upbm affinity estimate (log intensity, higher = more binding, comparable within an allelic series) | 12.7 upbm affinity estimate (log intensity, higher = more binding, comparable within an allelic series) | 13.6 upbm affinity estimate (log intensity, higher = more binding, comparable within an allelic series) | 12.7 upbm affinity estimate (log intensity, higher = more binding, comparable within an allelic series) | 11.7 upbm affinity estimate (log intensity, higher = more binding, comparable within an allelic series) | – | – | – |
| TAATTGCA | 11.8 upbm affinity estimate (log intensity, higher = more binding, comparable within an allelic series) | 11.6 upbm affinity estimate (log intensity, higher = more binding, comparable within an allelic series) | – | – | 10 upbm affinity estimate (log intensity, higher = more binding, comparable within an allelic series) | – | 12.7 upbm affinity estimate (log intensity, higher = more binding, comparable within an allelic series) | – | – | 13.9 upbm affinity estimate (log intensity, higher = more binding, comparable within an allelic series) | 12.5 upbm affinity estimate (log intensity, higher = more binding, comparable within an allelic series) | 8.79 upbm affinity estimate (log intensity, higher = more binding, comparable within an allelic series) | – | – | 12.4 upbm affinity estimate (log intensity, higher = more binding, comparable within an allelic series) | 12.1 upbm affinity estimate (log intensity, higher = more binding, comparable within an allelic series) | – | – | – |
| CTCAATTA | – | – | 13.9 upbm affinity estimate (log intensity, higher = more binding, comparable within an allelic series) | 11.2 upbm affinity estimate (log intensity, higher = more binding, comparable within an allelic series) | – | 13.1 upbm affinity estimate (log intensity, higher = more binding, comparable within an allelic series) | 12.6 upbm affinity estimate (log intensity, higher = more binding, comparable within an allelic series) | 11.8 upbm affinity estimate (log intensity, higher = more binding, comparable within an allelic series) | 11.5 upbm affinity estimate (log intensity, higher = more binding, comparable within an allelic series) | 13.9 upbm affinity estimate (log intensity, higher = more binding, comparable within an allelic series) | 12.8 upbm affinity estimate (log intensity, higher = more binding, comparable within an allelic series) | – | 12.4 upbm affinity estimate (log intensity, higher = more binding, comparable within an allelic series) | 13.4 upbm affinity estimate (log intensity, higher = more binding, comparable within an allelic series) | 12.9 upbm affinity estimate (log intensity, higher = more binding, comparable within an allelic series) | – | 10.4 upbm affinity estimate (log intensity, higher = more binding, comparable within an allelic series) | 13.6 upbm affinity estimate (log intensity, higher = more binding, comparable within an allelic series) | 11.4 upbm affinity estimate (log intensity, higher = more binding, comparable within an allelic series) |
| AATTAACA | 11.9 upbm affinity estimate (log intensity, higher = more binding, comparable within an allelic series) | 11.3 upbm affinity estimate (log intensity, higher = more binding, comparable within an allelic series) | 13.9 upbm affinity estimate (log intensity, higher = more binding, comparable within an allelic series) | 11.2 upbm affinity estimate (log intensity, higher = more binding, comparable within an allelic series) | 10 upbm affinity estimate (log intensity, higher = more binding, comparable within an allelic series) | 13.2 upbm affinity estimate (log intensity, higher = more binding, comparable within an allelic series) | 12.6 upbm affinity estimate (log intensity, higher = more binding, comparable within an allelic series) | 11.7 upbm affinity estimate (log intensity, higher = more binding, comparable within an allelic series) | 11.3 upbm affinity estimate (log intensity, higher = more binding, comparable within an allelic series) | 13.6 upbm affinity estimate (log intensity, higher = more binding, comparable within an allelic series) | 12.6 upbm affinity estimate (log intensity, higher = more binding, comparable within an allelic series) | 8.91 upbm affinity estimate (log intensity, higher = more binding, comparable within an allelic series) | 12.4 upbm affinity estimate (log intensity, higher = more binding, comparable within an allelic series) | 13.3 upbm affinity estimate (log intensity, higher = more binding, comparable within an allelic series) | 12.8 upbm affinity estimate (log intensity, higher = more binding, comparable within an allelic series) | 11.7 upbm affinity estimate (log intensity, higher = more binding, comparable within an allelic series) | 10.8 upbm affinity estimate (log intensity, higher = more binding, comparable within an allelic series) | 13.7 upbm affinity estimate (log intensity, higher = more binding, comparable within an allelic series) | 11.7 upbm affinity estimate (log intensity, higher = more binding, comparable within an allelic series) |
| AATTAACT | – | 11.2 upbm affinity estimate (log intensity, higher = more binding, comparable within an allelic series) | 13.9 upbm affinity estimate (log intensity, higher = more binding, comparable within an allelic series) | 11.2 upbm affinity estimate (log intensity, higher = more binding, comparable within an allelic series) | 9.99 upbm affinity estimate (log intensity, higher = more binding, comparable within an allelic series) | 13.4 upbm affinity estimate (log intensity, higher = more binding, comparable within an allelic series) | 12.5 upbm affinity estimate (log intensity, higher = more binding, comparable within an allelic series) | 11.7 upbm affinity estimate (log intensity, higher = more binding, comparable within an allelic series) | 11.4 upbm affinity estimate (log intensity, higher = more binding, comparable within an allelic series) | 13.5 upbm affinity estimate (log intensity, higher = more binding, comparable within an allelic series) | – | 8.89 upbm affinity estimate (log intensity, higher = more binding, comparable within an allelic series) | 12.3 upbm affinity estimate (log intensity, higher = more binding, comparable within an allelic series) | 13.3 upbm affinity estimate (log intensity, higher = more binding, comparable within an allelic series) | – | 11.6 upbm affinity estimate (log intensity, higher = more binding, comparable within an allelic series) | – | – | 11.5 upbm affinity estimate (log intensity, higher = more binding, comparable within an allelic series) |
| GACAATTA | – | 11.2 upbm affinity estimate (log intensity, higher = more binding, comparable within an allelic series) | – | 11 upbm affinity estimate (log intensity, higher = more binding, comparable within an allelic series) | 9.96 upbm affinity estimate (log intensity, higher = more binding, comparable within an allelic series) | – | – | – | – | 13.8 upbm affinity estimate (log intensity, higher = more binding, comparable within an allelic series) | – | 8.85 upbm affinity estimate (log intensity, higher = more binding, comparable within an allelic series) | – | 13.2 upbm affinity estimate (log intensity, higher = more binding, comparable within an allelic series) | – | 11.7 upbm affinity estimate (log intensity, higher = more binding, comparable within an allelic series) | – | – | – |
